# Source: the supplement of paper PMC10849652
# The full data set covers some 7,900 targets. This sample favours those with a hit. About 0.6% of all pairs of compound and target were hits. A number with no mark means an inactive call.
# How the values were obtained:
# Experiment in all cases: log2 fold change, soluble protein after heating vs DMSO (PISA); higher = thermal stabilisation; K562 cells, 10 uM, 30 min; active = over 0.2 and 3.5 SD of the protein, either way, in both replicates (recomputed)
# [1] = compound: COC1=CC=C(C=C1)CN2C=CC3=C2C=C(C=C3)C(=O)NO
# Procedure, shortened: (§1)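 Soluble protein was defined as the supernatant after 21,000xg for 90 min. It came from K562 cells at 2×10^6 cells/mL given 10 μM compound for 30 min, heated in aliquots for 3 min across 48°C-58°C, pooled, and extracted in PBS with 0.5% NP-40 at 4°C, and was quantified by TMTpro 16plex LC-MS/MS with equalised channel sums. Thermal stability against control samples, from duplicates, is reported as log2 fold change.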
# filanesib = compound: CON(C)C(=O)N1N=C(c2cc(F)ccc2F)S[C@@]1(CCCN)c1ccccc1 [filanesib]
# Procedure, shortened: as §1
# zotarolimus = compound: CO[C@H]1C[C@@H]2CC[C@@H](C)[C@@](O)(O2)C(=O)C(=O)N2CCCC[C@H]2C(=O)O[C@H]([C@H](C)C[C@@H]2CC[C@H](n3cnnn3)[C@H](OC)C2)CC(=O)[C@H](C)/C=C(\C)[C@@H](O)[C@@H](OC)C(=O)[C@H](C)C[C@H](C)/C=C/C=C/C=C/1C [zotarolimus]
# Procedure, shortened: as §1
# idasanutlin = compound: COc1cc(C(=O)O)ccc1NC(=O)[C@@H]1N[C@@H](CC(C)(C)C)[C@](C#N)(c2ccc(Cl)cc2F)[C@H]1c1cccc(Cl)c1F [idasanutlin]
# Procedure, shortened: as §1
# alisertib = compound: COc1cc(Nc2ncc3c(n2)-c2ccc(Cl)cc2C(c2c(F)cccc2OC)=NC3)ccc1C(=O)O [alisertib]
# Procedure, shortened: as §1
# [2] = compound: COc1cc2nc(-c3cc(F)ccc3O)nc(N[C@@H]3CNC[C@H]3C(C)(C)O)c2cc1OC
# Procedure, shortened: as §1
# gefitinib = compound: COc1cc2ncnc(Nc3ccc(F)c(Cl)c3)c2cc1OCCCN1CCOCC1 [gefitinib]
# Procedure, shortened: as §1
# [3] = compound: COc1cccc2cc(-c3nc([C@H]4CC[C@H](C(=O)O)CC4)n4ncnc(N)c34)[nH]c12
# Procedure, shortened: as §1
# lapatinib = compound: CS(=O)(=O)CCNCc1ccc(-c2ccc3ncnc(Nc4ccc(OCc5cccc(F)c5)c(Cl)c4)c3c2)o1 [lapatinib]
# Procedure, shortened: as §1
# pictilisib = compound: CS(=O)(=O)N1CCN(Cc2cc3nc(-c4cccc5[nH]ncc45)nc(N4CCOCC4)c3s2)CC1 [pictilisib]
# Procedure, shortened: as §1
# [4] = compound: CS(=O)(=O)c1ccc(-c2cnc(N)c(C(=O)Nc3ccccc3)n2)cc1
# Procedure, shortened: as §1
# crizotinib = compound: C[C@@H](Oc1cc(-c2cnn(C3CCNCC3)c2)cnc1N)c1c(Cl)ccc(F)c1Cl [crizotinib]
# Procedure, shortened: as §1
# [5] = compound: C[C@@H]1COCCN1C2=NC(=NC(=C2)C3(CC3)S(=O)(=O)C)C4=C5C=CNC5=CC=C4
# Procedure, shortened: as §1
# [6] = compound: C[C@H](C1=CC=C(C=C1)C(=O)NC2=C3C=CNC3=NC=C2)N
# Procedure, shortened: as §1
# duvelisib = compound: C[C@H](Nc1ncnc2nc[nH]c12)c1cc2cccc(Cl)c2c(=O)n1-c1ccccc1 [duvelisib]
# Procedure, shortened: as §1
# gandotinib = compound: Cc1cc(Nc2cc(CN3CCOCC3)c3nc(C)c(Cc4ccc(Cl)cc4F)n3n2)n[nH]1 [gandotinib]
# Procedure, shortened: as §1
# tozasertib = compound: Cc1cc(Nc2cc(N3CCN(C)CC3)nc(Sc3ccc(NC(=O)C4CC4)cc3)n2)n[nH]1 [tozasertib]
# Procedure, shortened: as §1
# [7] = compound: Cc1cc(SCc2sc(-c3ccc(C(F)(F)F)cc3)nc2C)ccc1OCC(=O)O
# Procedure, shortened: as §1
# doramapimod = compound: Cc1ccc(-n2nc(C(C)(C)C)cc2NC(=O)Nc2ccc(OCCN3CCOCC3)c3ccccc23)cc1 [doramapimod]
# Procedure, shortened: as §1
# ispinesib = compound: Cc1ccc(C(=O)N(CCCN)[C@@H](c2nc3cc(Cl)ccc3c(=O)n2Cc2ccccc2)C(C)C)cc1 [ispinesib]
# Procedure, shortened: as §1
# Chain of UniProt Q96CQ1 (Q96CQ1 whole entry, looked up): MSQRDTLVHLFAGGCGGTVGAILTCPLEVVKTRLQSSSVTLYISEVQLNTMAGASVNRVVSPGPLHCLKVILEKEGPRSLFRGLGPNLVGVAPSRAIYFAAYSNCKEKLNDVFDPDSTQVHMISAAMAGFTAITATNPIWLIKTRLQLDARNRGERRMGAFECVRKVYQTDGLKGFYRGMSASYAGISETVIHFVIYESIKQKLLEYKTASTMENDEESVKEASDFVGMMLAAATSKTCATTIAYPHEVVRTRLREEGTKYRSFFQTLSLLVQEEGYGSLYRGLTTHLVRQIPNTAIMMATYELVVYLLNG
# Chain of UniProt A6NHR9 (A6NHR9 whole entry, looked up): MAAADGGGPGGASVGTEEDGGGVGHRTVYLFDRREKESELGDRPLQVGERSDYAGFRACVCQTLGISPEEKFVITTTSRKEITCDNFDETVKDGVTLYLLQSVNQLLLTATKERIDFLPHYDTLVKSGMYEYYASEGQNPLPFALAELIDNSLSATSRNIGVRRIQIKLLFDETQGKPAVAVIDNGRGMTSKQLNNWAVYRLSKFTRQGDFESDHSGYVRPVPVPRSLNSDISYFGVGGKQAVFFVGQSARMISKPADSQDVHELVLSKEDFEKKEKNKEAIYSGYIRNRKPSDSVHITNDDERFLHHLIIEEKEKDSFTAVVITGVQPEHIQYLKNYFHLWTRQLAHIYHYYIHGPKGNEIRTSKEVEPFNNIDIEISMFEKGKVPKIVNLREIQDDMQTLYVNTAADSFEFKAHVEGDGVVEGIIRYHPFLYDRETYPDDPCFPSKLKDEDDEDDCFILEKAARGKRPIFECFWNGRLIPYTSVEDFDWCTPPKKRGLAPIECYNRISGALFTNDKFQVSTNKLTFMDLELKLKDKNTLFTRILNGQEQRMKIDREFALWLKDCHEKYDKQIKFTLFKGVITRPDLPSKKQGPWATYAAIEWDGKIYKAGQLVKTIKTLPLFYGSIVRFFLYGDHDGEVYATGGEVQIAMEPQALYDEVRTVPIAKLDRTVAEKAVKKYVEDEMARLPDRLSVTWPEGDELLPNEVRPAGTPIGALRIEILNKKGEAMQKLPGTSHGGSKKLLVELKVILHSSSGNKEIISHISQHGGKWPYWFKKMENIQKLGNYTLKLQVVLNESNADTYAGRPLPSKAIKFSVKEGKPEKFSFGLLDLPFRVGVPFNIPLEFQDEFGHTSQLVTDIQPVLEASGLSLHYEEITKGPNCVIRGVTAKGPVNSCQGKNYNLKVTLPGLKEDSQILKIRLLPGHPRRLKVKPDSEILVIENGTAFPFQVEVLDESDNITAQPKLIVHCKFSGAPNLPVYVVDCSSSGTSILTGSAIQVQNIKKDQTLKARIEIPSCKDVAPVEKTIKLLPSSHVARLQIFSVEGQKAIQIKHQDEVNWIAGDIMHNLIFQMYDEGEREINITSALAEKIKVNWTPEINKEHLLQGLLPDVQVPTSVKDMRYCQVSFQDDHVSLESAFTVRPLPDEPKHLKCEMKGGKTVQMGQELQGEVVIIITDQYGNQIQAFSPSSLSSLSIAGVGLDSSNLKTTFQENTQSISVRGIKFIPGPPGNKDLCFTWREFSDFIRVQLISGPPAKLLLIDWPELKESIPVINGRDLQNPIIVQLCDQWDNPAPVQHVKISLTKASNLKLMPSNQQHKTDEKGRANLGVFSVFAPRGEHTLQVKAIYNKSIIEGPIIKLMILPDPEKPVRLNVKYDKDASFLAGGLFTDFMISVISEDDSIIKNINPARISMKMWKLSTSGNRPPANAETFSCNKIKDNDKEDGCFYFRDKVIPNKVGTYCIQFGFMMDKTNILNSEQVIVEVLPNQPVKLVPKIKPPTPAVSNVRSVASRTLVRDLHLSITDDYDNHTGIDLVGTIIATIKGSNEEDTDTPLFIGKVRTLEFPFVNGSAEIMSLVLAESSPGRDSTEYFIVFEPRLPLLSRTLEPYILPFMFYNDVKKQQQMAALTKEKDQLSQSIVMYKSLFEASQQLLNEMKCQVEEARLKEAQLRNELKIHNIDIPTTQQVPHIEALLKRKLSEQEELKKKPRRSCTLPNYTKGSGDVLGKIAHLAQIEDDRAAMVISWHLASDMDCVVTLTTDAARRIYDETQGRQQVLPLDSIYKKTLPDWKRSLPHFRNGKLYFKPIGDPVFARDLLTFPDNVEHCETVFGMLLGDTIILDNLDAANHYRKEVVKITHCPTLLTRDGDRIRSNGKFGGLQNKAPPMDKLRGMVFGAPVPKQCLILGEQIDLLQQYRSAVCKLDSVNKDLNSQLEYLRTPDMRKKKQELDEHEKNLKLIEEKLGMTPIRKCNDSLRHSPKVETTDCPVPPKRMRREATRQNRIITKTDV
# Chain of UniProt P56962 (P56962 whole entry, looked up): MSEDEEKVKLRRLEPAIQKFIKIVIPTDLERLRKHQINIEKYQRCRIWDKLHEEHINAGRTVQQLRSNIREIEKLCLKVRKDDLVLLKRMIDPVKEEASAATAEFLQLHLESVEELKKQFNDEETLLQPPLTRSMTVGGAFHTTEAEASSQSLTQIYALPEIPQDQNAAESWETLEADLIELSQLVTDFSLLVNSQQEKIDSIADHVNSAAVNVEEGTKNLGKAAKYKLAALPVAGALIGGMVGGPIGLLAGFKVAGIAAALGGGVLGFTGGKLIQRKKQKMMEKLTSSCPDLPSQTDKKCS
# Chain of UniProt Q9NZD8 (Q9NZD8 whole entry, looked up): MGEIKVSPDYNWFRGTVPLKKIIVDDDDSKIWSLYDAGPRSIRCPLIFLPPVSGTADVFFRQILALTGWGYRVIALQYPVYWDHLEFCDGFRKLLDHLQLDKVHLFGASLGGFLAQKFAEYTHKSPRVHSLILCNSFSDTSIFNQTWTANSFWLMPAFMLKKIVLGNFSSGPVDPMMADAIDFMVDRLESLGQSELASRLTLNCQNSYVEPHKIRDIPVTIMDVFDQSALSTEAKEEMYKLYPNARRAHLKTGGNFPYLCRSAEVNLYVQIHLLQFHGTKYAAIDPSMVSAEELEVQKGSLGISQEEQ
# Chain of UniProt P15907 (P15907 whole entry, looked up): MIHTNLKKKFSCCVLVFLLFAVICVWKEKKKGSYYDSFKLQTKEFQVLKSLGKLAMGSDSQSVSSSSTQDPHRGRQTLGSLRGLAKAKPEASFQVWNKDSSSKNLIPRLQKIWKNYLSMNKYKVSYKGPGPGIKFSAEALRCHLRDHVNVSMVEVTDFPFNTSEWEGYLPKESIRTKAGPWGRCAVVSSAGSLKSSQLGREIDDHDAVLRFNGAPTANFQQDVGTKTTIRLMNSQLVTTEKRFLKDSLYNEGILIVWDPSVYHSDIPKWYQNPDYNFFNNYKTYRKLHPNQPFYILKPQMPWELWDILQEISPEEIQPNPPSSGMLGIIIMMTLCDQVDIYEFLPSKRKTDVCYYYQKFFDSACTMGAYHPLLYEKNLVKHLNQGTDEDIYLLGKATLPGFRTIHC
# Chain of UniProt Q16629 (Q16629 whole entry, looked up): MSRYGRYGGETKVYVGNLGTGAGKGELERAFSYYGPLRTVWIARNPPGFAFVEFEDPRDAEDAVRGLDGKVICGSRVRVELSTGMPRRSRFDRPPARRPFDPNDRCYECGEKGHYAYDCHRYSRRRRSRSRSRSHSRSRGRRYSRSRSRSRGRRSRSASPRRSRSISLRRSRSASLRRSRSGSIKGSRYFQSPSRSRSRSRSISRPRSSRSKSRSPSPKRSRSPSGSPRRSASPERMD
# Chain of UniProt Q15005 (Q15005 whole entry, looked up): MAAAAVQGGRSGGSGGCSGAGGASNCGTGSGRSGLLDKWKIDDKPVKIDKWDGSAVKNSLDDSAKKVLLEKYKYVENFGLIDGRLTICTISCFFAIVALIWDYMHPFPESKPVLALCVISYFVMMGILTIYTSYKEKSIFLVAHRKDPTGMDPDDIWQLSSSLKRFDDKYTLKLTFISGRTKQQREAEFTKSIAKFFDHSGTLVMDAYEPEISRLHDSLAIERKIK
# Chain of UniProt Q92581 (Q92581 whole entry, looked up): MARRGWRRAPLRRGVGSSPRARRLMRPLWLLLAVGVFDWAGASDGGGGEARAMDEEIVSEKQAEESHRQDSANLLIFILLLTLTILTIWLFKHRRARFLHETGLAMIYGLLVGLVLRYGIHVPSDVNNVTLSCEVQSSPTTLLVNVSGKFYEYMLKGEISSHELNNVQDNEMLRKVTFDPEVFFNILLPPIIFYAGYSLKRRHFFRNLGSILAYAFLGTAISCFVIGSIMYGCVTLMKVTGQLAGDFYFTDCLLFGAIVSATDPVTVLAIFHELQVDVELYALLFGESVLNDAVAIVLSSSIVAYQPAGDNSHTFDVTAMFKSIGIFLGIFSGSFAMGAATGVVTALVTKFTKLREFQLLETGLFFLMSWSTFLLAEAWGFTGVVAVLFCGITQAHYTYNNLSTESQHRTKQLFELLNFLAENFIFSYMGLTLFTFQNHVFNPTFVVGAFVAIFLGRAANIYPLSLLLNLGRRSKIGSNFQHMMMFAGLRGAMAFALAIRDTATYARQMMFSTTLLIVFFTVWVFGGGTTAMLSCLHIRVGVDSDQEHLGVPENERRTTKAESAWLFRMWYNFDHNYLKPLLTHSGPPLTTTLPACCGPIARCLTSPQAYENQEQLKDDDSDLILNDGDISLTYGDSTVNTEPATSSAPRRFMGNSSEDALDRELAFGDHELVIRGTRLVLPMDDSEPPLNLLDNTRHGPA
# Chain of UniProt Q8NEF9 (Q8NEF9 whole entry, looked up): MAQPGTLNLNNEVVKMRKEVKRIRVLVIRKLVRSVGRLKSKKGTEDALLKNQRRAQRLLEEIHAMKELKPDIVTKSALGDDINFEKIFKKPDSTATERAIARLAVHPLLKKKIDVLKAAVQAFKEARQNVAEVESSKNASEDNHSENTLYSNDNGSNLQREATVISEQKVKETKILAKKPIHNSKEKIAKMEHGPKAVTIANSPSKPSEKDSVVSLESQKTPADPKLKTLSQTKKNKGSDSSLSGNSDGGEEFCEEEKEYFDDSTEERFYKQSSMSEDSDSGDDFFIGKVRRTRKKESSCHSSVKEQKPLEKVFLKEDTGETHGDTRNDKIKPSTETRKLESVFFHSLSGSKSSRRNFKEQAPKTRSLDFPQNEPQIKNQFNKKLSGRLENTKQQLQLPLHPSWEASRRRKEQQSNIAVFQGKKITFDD
Target,log2 fold change [1],log2 fold change (filanesib),log2 fold change (zotarolimus),log2 fold change (idasanutlin),log2 fold change (alisertib),log2 fold change [2],log2 fold change (gefitinib),log2 fold change [3],log2 fold change (lapatinib),log2 fold change (pictilisib),log2 fold change [4],log2 fold change (crizotinib),log2 fold change [5],log2 fold change [6],log2 fold change (duvelisib),log2 fold change (gandotinib),log2 fold change (tozasertib),log2 fold change [7],log2 fold change (doramapimod),log2 fold change (ispinesib)
SLC25A36 (UniProt Q96CQ1),0.006,-0.069,0.013,-0.064,-0.03,0.083,-0.014,0.001,0.107,0.052,0.016,0.067,-0.061,-0.011,0.195,0.313,-0.059,-0.089,-0.027,-0.021
TARBP1 (UniProt Q13395),-0.036,-0.077,0.105,-0.027,0.096,0.049,-0.026,-0.019,-0.015,-0.078,0.076,0.016,0.028,-0.074,-0.046,-0.075,-0.018,0.038,-0.004,0.026
SRSF7 (UniProt Q16629),-0.089,0.422,-0.015,0.327,-0.114,-0.047,0.084,0.013,0.1,-0.003,-0.096,0.008,-0.311,0.045,-0.093,0.319,-0.005,-0.025,0.073,-0.089
SRP72 (UniProt O76094),0.003,0.075,0.048,-0.045,-0.131,0.023,0.007,-0.235,-0.043,0,0.021,-0.121,-0.017,0.167,-0.004,-0.08,0.068,0.154,0.051,-0.185
SPECC1 (UniProt Q5M775),-0.357 (active),0.064,0.038,-0.111,-0.019,-0.014,0.028,0.309 (active),-0.006,0.08,-0.104,-0.085,-0.02,0.045,0.014,-0.18,0.007,-0.036,0.137,-0.079
SPCS2 (UniProt Q15005),0.5 (active),-0.061,0.018,-0.039,0.008,0.092,0.03,-0.021,0.002,-0.006,0.032,0.001,0.02,-0.036,0.035,-0.007,-0.015,-0.013,0.047,0.085
SREK1 isoform 2 (UniProt Q8WXA9),0.26,-0.1,0.053,0.086,-0.096,-0.072,0.066,0.06,0.108,-0.001,0.317,-0.05,-0.005,-0.345,0.026,0.014,0.003,0.105,-0.027,0.059
SRFBP1 (UniProt Q8NEF9),0.013,0.193,-0.021,-0.018,-0.027,0.306,0.06,-0.072,0.13,-0.065,-0.053,-0.029,-0.21,0.061,-0.039,0.083,0.055,-0.028,0.007,-0.055
SMCHD1 (UniProt A6NHR9),0.043,0.008,0.123,0.062,-0.005,-0.179,-0.078,-0.096,0.002,0.035,-0.019,-0.065,-0.041,-0.104,0,0.064,0.007,0.104,0.059,-0.149
ST6GAL1 (UniProt P15907),0.013,0.224 (active),0.051,0.066,-0.085,0.046,0.095,-0.003,0.116,0.063,-0.064,-0.189,-0.005,0.037,0.073,0.014,0.001,0.018,0.083,0.002
SPG21 (UniProt Q9NZD8),-0.026,0,0.063,0.03,-0.084,0.174,0.226,0.011,0.072,0.064,0.077,-0.24,0.053,0.013,0.003,0,0.026,0.052,0.091,-0.093
SNX9 (UniProt Q9Y5X1),-0.002,-0.017,0.004,-0.01,-0.013,0.019,0.038,-0.059,-0.034,-0.036,0.013,-0.077,-0.009,0.003,-0.039,-0.054,-0.015,0.115,-0.009,-0.074
STX17 (UniProt P56962),0.023,0.013,0.046,-0.027,-0.12,-0.081,0.027,-0.001,0.039,0.093,0.197,-0.27,0.025,-0.171,-0.156,-0.026,-0.031,0.001,0.031,-0.246
SLC25A42 (UniProt Q86VD7),0.241 (active),-0.011,0.058,0.047,0.012,-0.029,0.063,0.043,0.084,-0.003,-0.054,0.028,0.015,-0.055,0.005,0.09,-0.021,-0.003,-0.004,0.054
SPG11 (UniProt Q96JI7),-0.232,0.158,-0.415,-0.118,0.388,0.14,-0.032,0.331,-0.167,0.401,0,0.058,-0.282,0.619,-0.397,0.173,-0.255,0,-0.01,-0.328
SLC9A6 isoform 2 (UniProt Q92581),-0.077,-0.051,-0.062,-0.011,-0.013,0.062,-0.017,0.071,0.003,0.129,0.028,0.048,0.022,-0.005,0.079,-0.105,-0.024,-0.067,0,-0.331 (active)
